Source: PubChem BioAssay AID1159580 (chemical genetic matrix, 2015)
Where “and” joins values, the source holds several entries; their conditions need not be identical. Equal values may be shown once. Out of some 5,500 compounds screened, about 2,000 (36%) were called active. Inconclusive results (about 18%) are left out. No stated cut-off is given here; in the data, active means normalized growth mostly below about 0.91 (no sharp cut-off); inconclusive means no clear call, values can overlap the other calls; inactive means mostly above about 0.92. The list shows a part of the results.

Assay: chemical genetic growth profiling, strain panel (AID 1159580);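 further: tested at 20 µM; growth read once vehicle control cultures reached saturation at 30 °C; 1 = growth at the plate median or of vehicle wells; lower values mean less growth of the strain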
Conditions: growth OD

Measured: normalized growth

CC(C)(C)NCC(O)c1cc(O)cc(O)c1 (stereo not drawn)
inactive: S. cerevisiae deletion strains, locus YKL009W, strain mrt4, active compounds read low 0.961 | S. cerevisiae deletion strains, locus YKL068W, active compounds read low 0.975 | S. cerevisiae deletion strains, locus YKL085W, strain MDH1 (second series), active compounds read low 0.967 | S. cerevisiae deletion strains, locus YKL085W, strain MDH1, active compounds read low 0.967 | S. cerevisiae deletion strains, locus YKL160W, strain elf1, active compounds read low 0.934 | S. cerevisiae deletion strains, locus YKL190W, strain CNB1, active compounds read low 0.994 | S. cerevisiae deletion strains, locus YKR001C, strain vps1, active compounds read low 0.994 | S. cerevisiae deletion strains, locus YKR026C, strain gcn3, active compounds read low 0.983 | S. cerevisiae deletion strains, locus YKR091W, strain srl3, active compounds read low 0.978 | S. cerevisiae deletion strains, locus YLL001W, strain dnm1, active compounds read low 1 | S. cerevisiae deletion strains, locus YLL026W, active compounds read low 0.984 | S. cerevisiae deletion strains, locus YLL041C, strain sdh2, active compounds read low 0.993 | S. cerevisiae deletion strains, locus YLR027C, strain aat2, active compounds read low 0.987 | S. cerevisiae deletion strains, locus YLR039C, strain RIC1, active compounds read low 0.978 | S. cerevisiae deletion strains, locus YLR058C, strain SHM2, active compounds read low 0.987 | S. cerevisiae deletion strains, locus YLR102C, strain apc9, active compounds read low 0.982 | S. cerevisiae deletion strains, locus YLR113W, strain HOG1, active compounds read low 0.981 | S. cerevisiae deletion strains, locus YLR221C, strain rsa3, active compounds read low 1.01 | S. cerevisiae deletion strains, locus YLR258W, strain gsy2, active compounds read low 0.993 | S. cerevisiae deletion strains, locus YLR262C, strain YPT6 (second series), active compounds read low 1 | S. cerevisiae deletion strains, locus YLR262C, strain YPT6, active compounds read low 0.979 | S. cerevisiae deletion strains, locus YLR268W, strain sec22, active compounds read low 0.951 | S. cerevisiae deletion strains, locus YLR320W, strain mms22, active compounds read low 0.981 | S. cerevisiae deletion strains, locus YLR330W, strain CHS5, active compounds read low 0.976 | S. cerevisiae deletion strains, locus YLR342W, strain FKS1 (second series), active compounds read low 0.99 | S. cerevisiae deletion strains, locus YLR342W, strain FKS1, active compounds read low 0.991 | S. cerevisiae deletion strains, locus YLR357W, strain rsc2, active compounds read low 0.967 | S. cerevisiae deletion strains, locus YLR370C, strain arc18, active compounds read low 0.975 | S. cerevisiae deletion strains, locus YLR371W, strain rom2, active compounds read low 0.964 | S. cerevisiae deletion strains, locus YLR384C, strain iki3, active compounds read low 0.988 | S. cerevisiae deletion strains, locus YLR418C, strain cdc73, active compounds read low 0.996 | S. cerevisiae deletion strains, locus YML016C, strain PPZ1, active compounds read low 0.992 | S. cerevisiae deletion strains, locus YML032C, strain rad52, active compounds read low 0.99 | S. cerevisiae deletion strains, locus YML120C, strain ndi1, active compounds read low 0.967 | S. cerevisiae deletion strains, locus YML124C, strain tub3, active compounds read low 0.983 | S. cerevisiae deletion strains, locus YMR058W, strain fet3, active compounds read low 1 | S. cerevisiae deletion strains, locus YMR078C, strain ctf18, active compounds read low 0.976 | S. cerevisiae deletion strains, locus YMR125W, strain sto1, active compounds read low 0.959 | S. cerevisiae deletion strains, locus YMR129W, active compounds read low 0.969 | S. cerevisiae deletion strains, locus YMR205C, strain PFK2, active compounds read low 0.984 | S. cerevisiae deletion strains, locus YMR223W, strain ubp8, active compounds read low 1.02 | S. cerevisiae deletion strains, locus YMR231W, strain pep5, active compounds read low 0.98 | S. cerevisiae deletion strains, locus YMR263W, strain SAP30, active compounds read low 0.984 | S. cerevisiae deletion strains, locus YMR307W, strain GAS1, active compounds read low 1.04 and 0.986 | S. cerevisiae deletion strains, locus YNL067W, strain RPL9B, active compounds read low 0.985 | S. cerevisiae deletion strains, locus YNL071W, strain lat1, active compounds read low 0.995 | S. cerevisiae deletion strains, locus YNL128W, strain TEP1, active compounds read low 1.01 | S. cerevisiae deletion strains, locus YNL175C, strain NOP13, active compounds read low 0.995 | S. cerevisiae deletion strains, locus YNL183C, strain NPR1, active compounds read low 0.943 | S. cerevisiae deletion strains, locus YNL197C, strain WHI3, active compounds read low 1 | S. cerevisiae deletion strains, locus YNL209W, strain ssb2, active compounds read low 0.989 | S. cerevisiae deletion strains, locus YNL224C, strain SQS1, active compounds read low 1.01 | S. cerevisiae deletion strains, locus YNL233W, strain BNI4, active compounds read low 0.993 | S. cerevisiae deletion strains, locus YNL248C, strain rpa49, active compounds read low 0.923 | S. cerevisiae deletion strains, locus YNL271C, strain bni1, active compounds read low 0.985 | S. cerevisiae deletion strains, locus YNL298W, strain CLA4, active compounds read low 0.979 | S. cerevisiae deletion strains, locus YNL307C, strain MCK1, active compounds read low 0.975 | S. cerevisiae deletion strains, locus YNL322C, strain KRE1 (second series), active compounds read low 0.953 | S. cerevisiae deletion strains, locus YNL322C, strain KRE1, active compounds read low 0.979 | S. cerevisiae deletion strains, locus YNR049C, strain mso1, active compounds read low 0.983 | S. cerevisiae deletion strains, locus YNR052C, strain pop2, active compounds read low 0.983 | S. cerevisiae deletion strains, locus YOL006C, strain TOP1, active compounds read low 1.06 | S. cerevisiae deletion strains, locus YOL012C, strain htz1 0.966 | S. cerevisiae deletion strains, locus YOL147C, strain pex11, active compounds read low 0.969 | S. cerevisiae deletion strains, locus YOR001W, strain rrp6, active compounds read low 1.01 | S. cerevisiae deletion strains, locus YOR061W, strain CKA2, active compounds read low 1 | S. cerevisiae deletion strains, locus YOR069W, strain VPS5, active compounds read low 0.986 | S. cerevisiae deletion strains, locus YOR070C, strain gyp1, active compounds read low 0.986 | S. cerevisiae deletion strains, locus YOR080W, strain dia2, active compounds read low 0.996 | S. cerevisiae deletion strains, locus YOR083W, strain WHI5 (second series), active compounds read low 0.987 | S. cerevisiae deletion strains, locus YOR083W, strain WHI5, active compounds read low 0.908 | S. cerevisiae deletion strains, locus YOR106W, strain vam3, active compounds read low 0.933 | S. cerevisiae deletion strains, locus YOR136W, strain idh2, active compounds read low 0.992 | S. cerevisiae deletion strains, locus YOR144C, strain elg1, active compounds read low 0.989 | S. cerevisiae deletion strains, locus YOR184W, strain ser1, active compounds read low 0.991 | S. cerevisiae deletion strains, locus YOR231W, strain MKK1, active compounds read low 1.01 | S. cerevisiae deletion strains, locus YOR265W, strain rbl2, active compounds read low 0.992 | S. cerevisiae deletion strains, locus YOR270C, strain vph1, active compounds read low 0.932 | S. cerevisiae deletion strains, locus YOR290C, strain snf2, active compounds read low 0.967 | S. cerevisiae deletion strains, locus YOR316C, strain cot1, active compounds read low 0.982 | S. cerevisiae deletion strains, locus YPL051W, strain arl3, active compounds read low 0.968 | S. cerevisiae deletion strains, locus YPL055C, strain LGE1, active compounds read low 1.01 and 0.983 | S. cerevisiae deletion strains, locus YPL078C, strain atp4, active compounds read low 0.944 | S. cerevisiae deletion strains, locus YPL106C, strain sse1, active compounds read low 0.97 | S. cerevisiae deletion strains, locus YPL240C, strain hsp82, active compounds read low 1.01 | S. cerevisiae deletion strains, locus YPL241C, strain CIN2, active compounds read low 0.987 | S. cerevisiae deletion strains, locus YPL256C, strain CLN2, active compounds read low 0.959 | S. cerevisiae deletion strains, locus YPR119W, strain clb2, active compounds read low 0.975 | S. cerevisiae deletion strains, locus YPR141C, strain kar3, active compounds read low 0.976 | S. cerevisiae deletion strains, locus YPR163C, strain tif3, active compounds read low 0.978 | S. cerevisiae deletion strains, locus YPR167C, strain met16, active compounds read low 0.974 | S. cerevisiae deletion strains, strain wtn01, active compounds read low 0.99 | S. cerevisiae strains, strain wild type, active compounds read low 0.993
